# Experimental data published in the supplement of paper PMC10849652.
# Of roughly 7,900 targets only a part is listed; those with a hit were picked by preference. About 0.6% of all pairs of compound and target were hits. A number with no mark means an inactive call.
# What was measured:
# Test in all cases: log2 fold change, soluble protein after heating vs DMSO (PISA); higher = thermal stabilisation; K562 cells, 10 uM, 30 min; active = over 0.2 and 3.5 SD of the protein, either way, in both replicates (recomputed)
# [1] = compound: NC(=O)Nc1cc(-c2cccc(F)c2)sc1C(=O)N[C@H]1CCCNC1
# How it was run: (§1)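 Aliquots of K562 cells (2×10^6 cells/mL) treated with 10 μM compound for 30 min were heated for 3 min over 48°C-58°C. After pooling and extraction in PBS with 0.5% NP-40 at 4°C, soluble protein from a 21,000xg, 90 min spin was quantified by TMTpro 16plex LC-MS/MS with channel sums equalised. Thermal stability is expressed against control samples, from duplicates, as a log2 fold change.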
# [2] = compound: NC(=O)c1cnc(N[C@@H]2CCCC[C@@H]2N)nc1Nc1cccc(-n2nccn2)c1
# How it was run: as §1
# [3] = compound: NC1(c2ccc(-c3nc4ccn5c(=O)[nH]nc5c4cc3-c3ccccc3)cc2)CCC1
# How it was run: as §1
# [4] = compound: NCC(=O)Nc1ccc(-n2nc(C(F)(F)F)cc2-c2ccc3c(ccc4ccccc43)c2)cc1
# How it was run: as §1
# [5] = compound: Nc1ccccc1NC(=O)c1ccc(CNC(=O)OCc2cccnc2)cc1 [entinostat]
# How it was run: as §1
# [6] = compound: O=C(CCCCCCC(=O)Nc1ccccc1)NO [vorinostat]
# How it was run: as §1
# [7] = compound: O=C(CCCCCCNC(=O)c1cnc(N(c2ccccc2)c2ccccc2Cl)nc1)NO [citarinostat]
# How it was run: as §1
# [8] = compound: O=C(O)c1ccc2c(c1)nc(Nc1cccc(Cl)c1)c1ccncc12 [silmitasertib]
# How it was run: as §1
# [9] = compound: O=C1NC(=O)C(c2cnc3ccccn23)=C1c1cn2c3c(cc(F)cc13)CN(C(=O)N1CCCCC1)CC2
# How it was run: as §1
# [10] = compound: c1cc(OCCN2CCCCC2)cc(-c2n[nH]c3ccc(-c4nnc[nH]4)cc23)c1
# How it was run: as §1
# Chain of UniProt Q9Y5W9 (Q9Y5W9 whole entry, looked up): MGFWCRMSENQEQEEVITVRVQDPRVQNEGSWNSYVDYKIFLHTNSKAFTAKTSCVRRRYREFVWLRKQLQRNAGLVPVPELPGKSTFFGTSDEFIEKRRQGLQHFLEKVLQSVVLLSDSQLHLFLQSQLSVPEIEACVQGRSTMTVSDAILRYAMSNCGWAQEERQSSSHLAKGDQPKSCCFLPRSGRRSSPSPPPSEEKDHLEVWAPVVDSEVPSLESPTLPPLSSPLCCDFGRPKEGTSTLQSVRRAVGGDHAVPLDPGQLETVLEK
# Chain of UniProt Q92797 (Q92797 whole entry, looked up): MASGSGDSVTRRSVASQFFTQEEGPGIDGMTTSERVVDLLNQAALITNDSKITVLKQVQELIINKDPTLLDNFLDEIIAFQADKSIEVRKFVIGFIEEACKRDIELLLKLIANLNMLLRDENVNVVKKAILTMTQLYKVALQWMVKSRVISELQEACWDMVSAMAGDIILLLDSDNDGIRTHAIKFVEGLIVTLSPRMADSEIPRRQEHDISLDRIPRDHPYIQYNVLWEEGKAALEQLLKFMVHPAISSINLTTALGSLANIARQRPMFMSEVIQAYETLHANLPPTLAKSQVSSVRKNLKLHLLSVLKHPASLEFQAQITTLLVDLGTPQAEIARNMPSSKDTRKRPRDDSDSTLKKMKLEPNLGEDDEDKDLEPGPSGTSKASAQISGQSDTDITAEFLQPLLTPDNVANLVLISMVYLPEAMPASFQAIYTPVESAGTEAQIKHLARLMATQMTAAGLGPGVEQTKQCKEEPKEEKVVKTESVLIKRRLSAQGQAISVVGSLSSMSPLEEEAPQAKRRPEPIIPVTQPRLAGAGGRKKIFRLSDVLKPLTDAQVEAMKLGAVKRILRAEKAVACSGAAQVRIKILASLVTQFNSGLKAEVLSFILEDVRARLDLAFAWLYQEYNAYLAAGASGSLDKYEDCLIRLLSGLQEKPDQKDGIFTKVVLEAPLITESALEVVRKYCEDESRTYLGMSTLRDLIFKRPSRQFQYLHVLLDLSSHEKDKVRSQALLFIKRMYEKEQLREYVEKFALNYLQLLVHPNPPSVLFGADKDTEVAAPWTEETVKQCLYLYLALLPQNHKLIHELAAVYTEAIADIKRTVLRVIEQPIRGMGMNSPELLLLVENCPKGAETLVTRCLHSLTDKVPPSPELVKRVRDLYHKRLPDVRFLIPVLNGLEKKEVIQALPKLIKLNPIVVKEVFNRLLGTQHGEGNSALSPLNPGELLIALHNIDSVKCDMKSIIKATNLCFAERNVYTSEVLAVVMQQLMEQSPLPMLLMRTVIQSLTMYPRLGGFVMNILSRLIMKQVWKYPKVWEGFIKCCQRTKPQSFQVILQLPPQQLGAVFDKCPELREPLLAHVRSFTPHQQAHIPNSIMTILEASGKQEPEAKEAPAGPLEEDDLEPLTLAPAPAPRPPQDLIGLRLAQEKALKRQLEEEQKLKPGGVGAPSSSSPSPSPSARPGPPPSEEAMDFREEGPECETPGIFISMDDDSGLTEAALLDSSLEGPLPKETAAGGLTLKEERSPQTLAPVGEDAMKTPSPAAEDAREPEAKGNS
# Chain of UniProt Q02447 (Q02447 whole entry, looked up): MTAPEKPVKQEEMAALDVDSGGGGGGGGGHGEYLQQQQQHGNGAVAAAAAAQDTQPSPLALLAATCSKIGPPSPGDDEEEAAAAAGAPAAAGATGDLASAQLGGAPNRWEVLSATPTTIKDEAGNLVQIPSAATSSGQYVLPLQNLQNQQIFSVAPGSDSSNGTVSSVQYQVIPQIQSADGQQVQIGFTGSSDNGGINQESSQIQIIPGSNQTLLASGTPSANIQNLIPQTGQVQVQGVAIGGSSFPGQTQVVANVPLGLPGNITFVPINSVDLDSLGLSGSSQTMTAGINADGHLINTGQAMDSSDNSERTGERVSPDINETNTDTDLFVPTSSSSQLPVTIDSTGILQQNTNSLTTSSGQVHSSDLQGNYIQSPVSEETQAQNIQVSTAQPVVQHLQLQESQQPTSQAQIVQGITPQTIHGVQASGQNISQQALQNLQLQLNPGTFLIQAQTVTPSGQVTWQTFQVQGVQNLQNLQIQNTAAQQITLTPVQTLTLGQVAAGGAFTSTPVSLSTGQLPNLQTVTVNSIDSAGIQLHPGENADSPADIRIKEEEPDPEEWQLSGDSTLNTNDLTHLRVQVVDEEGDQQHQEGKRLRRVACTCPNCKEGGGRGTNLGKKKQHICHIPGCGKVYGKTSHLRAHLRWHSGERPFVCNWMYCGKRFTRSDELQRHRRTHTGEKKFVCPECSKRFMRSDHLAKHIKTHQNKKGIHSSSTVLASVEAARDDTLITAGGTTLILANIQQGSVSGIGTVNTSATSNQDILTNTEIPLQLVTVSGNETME
# Chain of UniProt Q92844 (Q92844 whole entry, looked up): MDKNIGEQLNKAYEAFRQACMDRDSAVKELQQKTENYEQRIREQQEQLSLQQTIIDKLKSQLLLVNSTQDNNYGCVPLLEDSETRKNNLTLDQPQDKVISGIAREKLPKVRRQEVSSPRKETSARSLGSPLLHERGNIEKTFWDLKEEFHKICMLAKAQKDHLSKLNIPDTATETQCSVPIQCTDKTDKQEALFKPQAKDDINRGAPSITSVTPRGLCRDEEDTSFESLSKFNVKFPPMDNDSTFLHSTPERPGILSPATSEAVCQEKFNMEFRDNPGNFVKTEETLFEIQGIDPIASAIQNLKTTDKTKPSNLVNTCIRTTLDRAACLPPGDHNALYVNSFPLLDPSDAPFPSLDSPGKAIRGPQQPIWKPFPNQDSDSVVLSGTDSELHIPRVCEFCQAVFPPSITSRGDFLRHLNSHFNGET
# Chain of UniProt Q15833 (Q15833 whole entry, looked up): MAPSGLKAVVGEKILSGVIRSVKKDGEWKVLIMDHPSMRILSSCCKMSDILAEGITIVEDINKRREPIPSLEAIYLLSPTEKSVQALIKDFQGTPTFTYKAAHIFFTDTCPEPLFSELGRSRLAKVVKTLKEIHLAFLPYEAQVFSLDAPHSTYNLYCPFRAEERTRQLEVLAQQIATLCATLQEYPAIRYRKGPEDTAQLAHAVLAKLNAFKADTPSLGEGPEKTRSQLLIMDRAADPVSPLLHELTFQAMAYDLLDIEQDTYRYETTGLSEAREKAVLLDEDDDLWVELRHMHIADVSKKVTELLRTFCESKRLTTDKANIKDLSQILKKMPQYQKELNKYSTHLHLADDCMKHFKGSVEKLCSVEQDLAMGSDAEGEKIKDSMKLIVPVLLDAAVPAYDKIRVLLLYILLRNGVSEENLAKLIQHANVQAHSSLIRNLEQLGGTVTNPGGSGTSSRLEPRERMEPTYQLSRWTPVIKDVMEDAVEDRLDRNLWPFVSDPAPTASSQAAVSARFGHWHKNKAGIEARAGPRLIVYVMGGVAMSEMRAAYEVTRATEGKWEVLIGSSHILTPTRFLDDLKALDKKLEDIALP
# Chain of UniProt Q16385 (Q16385 whole entry, looked up): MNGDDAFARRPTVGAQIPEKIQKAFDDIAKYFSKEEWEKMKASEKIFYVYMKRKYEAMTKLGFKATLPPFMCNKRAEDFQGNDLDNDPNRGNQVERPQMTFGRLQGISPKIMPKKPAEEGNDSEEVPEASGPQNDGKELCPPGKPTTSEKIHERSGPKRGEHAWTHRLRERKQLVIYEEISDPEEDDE
# Chain of UniProt Q92581 (Q92581 whole entry, looked up): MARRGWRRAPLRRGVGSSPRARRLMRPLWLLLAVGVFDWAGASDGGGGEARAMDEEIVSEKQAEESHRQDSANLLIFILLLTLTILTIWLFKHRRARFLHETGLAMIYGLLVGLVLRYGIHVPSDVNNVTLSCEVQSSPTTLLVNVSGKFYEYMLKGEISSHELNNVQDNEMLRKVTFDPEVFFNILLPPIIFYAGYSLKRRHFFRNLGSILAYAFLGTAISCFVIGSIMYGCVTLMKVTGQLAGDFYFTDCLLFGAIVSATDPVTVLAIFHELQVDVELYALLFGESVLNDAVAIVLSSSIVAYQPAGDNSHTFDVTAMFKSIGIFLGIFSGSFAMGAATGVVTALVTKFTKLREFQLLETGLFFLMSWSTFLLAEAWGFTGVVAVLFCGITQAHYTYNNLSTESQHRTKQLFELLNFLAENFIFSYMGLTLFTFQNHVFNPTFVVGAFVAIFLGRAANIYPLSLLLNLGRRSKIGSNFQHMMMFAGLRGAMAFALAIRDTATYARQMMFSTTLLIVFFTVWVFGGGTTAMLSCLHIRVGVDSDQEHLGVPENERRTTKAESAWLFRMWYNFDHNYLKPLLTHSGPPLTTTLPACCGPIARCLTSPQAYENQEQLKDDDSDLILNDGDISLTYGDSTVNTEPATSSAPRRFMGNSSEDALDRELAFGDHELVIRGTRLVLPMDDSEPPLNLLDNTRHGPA
# Chain of UniProt Q9Y5J6 (Q9Y5J6 whole entry, looked up): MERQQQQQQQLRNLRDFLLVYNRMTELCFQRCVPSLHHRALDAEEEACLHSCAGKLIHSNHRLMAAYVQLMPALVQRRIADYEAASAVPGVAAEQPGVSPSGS
# Chain of UniProt Q9Y5M8 (Q9Y5M8 whole entry, looked up): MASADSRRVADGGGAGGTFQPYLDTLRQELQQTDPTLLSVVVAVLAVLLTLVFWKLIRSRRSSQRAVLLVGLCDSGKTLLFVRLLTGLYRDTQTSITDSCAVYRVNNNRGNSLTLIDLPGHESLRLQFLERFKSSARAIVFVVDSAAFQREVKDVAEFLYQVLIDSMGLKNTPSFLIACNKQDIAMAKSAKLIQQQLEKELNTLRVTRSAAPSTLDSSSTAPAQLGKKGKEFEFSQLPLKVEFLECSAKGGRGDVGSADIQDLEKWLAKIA
# Chain of UniProt P04183 (P04183 whole entry, looked up): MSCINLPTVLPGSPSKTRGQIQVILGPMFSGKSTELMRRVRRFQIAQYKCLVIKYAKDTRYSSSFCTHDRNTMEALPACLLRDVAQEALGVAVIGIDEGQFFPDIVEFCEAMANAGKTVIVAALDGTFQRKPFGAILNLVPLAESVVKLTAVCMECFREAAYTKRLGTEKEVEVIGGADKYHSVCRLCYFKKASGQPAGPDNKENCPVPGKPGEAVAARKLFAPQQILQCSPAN
Target,log2 fold change [1],log2 fold change [2],log2 fold change [3],log2 fold change [4],log2 fold change [5],log2 fold change [6],log2 fold change [7],log2 fold change [8],log2 fold change [9],log2 fold change [10]
TANK (UniProt Q92844),0.076,0.041,-0.035,0.023,-0.001,-0.084,-0.022,0.064,0.028,0.01
TIMM10B (UniProt Q9Y5J6),0.021,0.257,-0.111,-0.007,0.016,-0.202,0.074,0.034,-0.04,0.022
SULT1A1 (UniProt P50225),-0.049,0.039,-0.179,0.123,0.133,0.063,0.056,-0.038,-0.095,0.032
SP3 (UniProt Q02447),0.15,-0.011,-0.033,0.025,0.027,-0.026,-0.147,0.046,-0.02,0.04
SUPT5H (UniProt O00267),-0.031,-0.049,-0.129,-0.095,0.029,0.043,0.074,0.038,-0.115,-0.028
STARD7 (UniProt Q9NQZ5),-0.048,-0.113,-0.088,0.012,0.008,0.114,0.073,-0.011,0.341 (active),-0.089
SLC44A2 isoform 2 (UniProt Q8IWA5),-0.086,0.168,0.128,0.05,-0.06,-0.006,0.091,-0.071,-0.075,-0.289
SMARCE1 (UniProt Q969G3),0.05,0.096,0.218,0.707,0.076,0.088,0,0.211,-0.008,-0.016
STK4 (UniProt Q13043),0.248 (active),-0.031,-0.1,0.006,-0.041,0.011,0.064,-0.015,-0.031,-0.122
SYMPK (UniProt Q92797),-0.018,0.012,-0.287,-0.08,0.025,0.11,0.051,0.167,0.033,-0.037
SMARCAD1 isoform 2 (UniProt Q9H4L7),-0.109,-0.043,-0.187,-0.072,0.057,0.045,0.037,0.03,-0.187,0.088
SRC isoform 2 (UniProt P12931),-0.578 (active),0.006,0.049,-0.088,0.12,0.079,-0.104,0.122,0.093,0.199
TGFBRAP1 (UniProt Q8WUH2),0.065,-0.03,-0.209,-0.006,-0.013,0.256,-0.367,0.056,0.069,0.013
SMG1 (UniProt Q96Q15),-0.073,-0.111,-0.101,-0.073,-0.097,-0.012,0.024,0.142,0.013,-0.187
SP100 isoform 4 (UniProt P23497),0.03,-0.007,-0.025,-0.039,0.007,-0.046,-0.011,0.059,-0.051,0.02
SUN2 (UniProt Q9UH99),0.002,0.011,-0.054,-0.03,0.054,0.018,0.019,0.007,0.097,-0.087

Target,log2 fold change [1],log2 fold change [2],log2 fold change [3],log2 fold change [4],log2 fold change [5],log2 fold change [6],log2 fold change [7],log2 fold change [8],log2 fold change [9],log2 fold change [10]
SUCLG1 (UniProt P53597),-0.037,-0.077,-0.106,-0.059,0.012,0,0.043,-0.037,-0.073,-0.049
SLC30A10 (UniProt Q6XR72),-0.035,0.088,0.084,0.133,-0.003,-0.215,-0.008,-0.05,-0.005,-0.432 (active)
STAM2 (UniProt O75886),-0.111,-0.136,-0.133,-0.101,0.012,0.04,0.026,0.049,-0.041,0.064
SUGP1 (UniProt Q8IWZ8),0,-0.05,-0.073,-0.071,0.054,0.077,0.074,0.101,-0.065,0.045
SQSTM1 (UniProt Q13501),-0.036,-0.12,-0.068,-0.079,0.051,0.007,0.081,0.056,0.019,-0.094
SNX11 (UniProt Q9Y5W9),-0.052,-0.277,-0.378 (active),-0.052,0.097,0,0.233,0.025,-0.023,-0.072
SLC9A6 isoform 2 (UniProt Q92581),-0.021,0.016,-0.091,-0.02,-0.017,-0.078,0.025,0.027,-0.021,-0.073
TGFBR1 isoform 2 (UniProt P36897),0.029,0.072,-0.041,0.002,0.093,-0.083,0.017,0.073,-0.052,-0.054
SSX2 (UniProt Q16385),-0.049,-0.094,-0.02,-0.057,-0.054,-0.022,-0.025,0.011,-0.098,0.033
STK11IP (UniProt Q8N1F8),0.098,-0.412,-0.285,0.086,0.046,-0.184,-0.032,0.217,0.095,0.016
TK1 (UniProt P04183),0.021,0.018,0.02,0.031,-0.068,-0.007,0.016,0.013,-0.025,-0.027
STXBP2 isoform 3 (UniProt Q15833),-0.084,-0.066,-0.12,-0.051,0.035,0.105,0.046,0.112,0.141,0.036
TBK1 (UniProt Q9UHD2),0.196,0,-0.086,-0.118,0.055,-0.025,0.064,0.057,-0.014,-0.029
SUPT16H (UniProt Q9Y5B9),-0.017,-0.111,-0.183,-0.158,0.207,0.178,0.198,0.109,-0.227,0.025
SRPRB (UniProt Q9Y5M8),0.048,0.028,-0.056,-0.038,0.045,0.029,0.029,-0.007,-0.014,0.045
